Source: PubChem (The Scripps Research Institute Molecular Screening Center)
FBW7 activator = human FBW7 E3 ligase activation, primary screen; Q969H0; AlphaScreen FBW7–phospho-cyclin E peptide binding, activator screen; normalized activity (activation), % at 26.1 µM; 0.13% of 650,000 active; AID 1259310; in the data active = normalized activity above about 1.9%;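 also: purified mutant Fbw7 with reduced substrate affinity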
MITF primary = inhibitors of human MITF; O75030; AlphaScreen MITF homodimerization, bead proximity signal; inhibition, % at 2.6 µM; 0.91% of 650,000 active; in the data active = inhibition above about 50%;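 also: 0% = vehicle wells with protein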
Target sequence (O75030 whole entry, looked up): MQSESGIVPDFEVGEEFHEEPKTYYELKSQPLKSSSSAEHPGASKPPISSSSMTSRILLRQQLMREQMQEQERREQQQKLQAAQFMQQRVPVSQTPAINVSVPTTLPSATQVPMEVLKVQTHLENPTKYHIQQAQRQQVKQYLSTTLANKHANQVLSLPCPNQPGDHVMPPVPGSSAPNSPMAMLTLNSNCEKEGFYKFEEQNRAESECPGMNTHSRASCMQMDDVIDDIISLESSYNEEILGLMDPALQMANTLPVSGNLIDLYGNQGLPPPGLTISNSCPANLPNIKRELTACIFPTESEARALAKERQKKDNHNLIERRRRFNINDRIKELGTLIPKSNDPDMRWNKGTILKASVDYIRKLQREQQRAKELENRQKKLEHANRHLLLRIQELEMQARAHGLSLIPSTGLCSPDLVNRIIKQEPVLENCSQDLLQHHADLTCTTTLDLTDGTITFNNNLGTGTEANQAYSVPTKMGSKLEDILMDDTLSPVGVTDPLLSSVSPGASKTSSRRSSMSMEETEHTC
GPR151 activ = activates the human receptor GPR151 | Q8TDV0 | PathHunter beta-arrestin GPR151 cells, luminescence | activation, % at 11.2 µM | 1% of 650,000 active | AID 1508602; in the data active = activation above about 4.9%;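 also: 0% = median of compound wells and 100% = cells with positive control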
TEAD-YAP block = TEAD-YAP interaction inhibition; HEK-TIYL cells, TEAD-Gal4/YAP UAS-luciferase luminescence; AID 1259422; inhibition, % at 9.12 µM; 1.4% of 640,000 active; in the data active = inhibition above about 32%;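 also: 0% = median of test compound wells and 100% = reference inhibitor wells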
Starred values were filed as active, the others as inactive; ! = not active in a repeat. Sampled rows, rich in hits. Any-hit rate of the full collection: about 3.5%.

Screening CC(C)Oc1ccc(CC(=O)c2ccc(O)cc2O)cc1 returned FBW7 activator 0, MITF primary -3, GPR151 activ -2 and TEAD-YAP block 66*.
CCN1/C(=C/c2cccc[n+]2C)Sc2ccc(OC)cc21 was read as FBW7 activator 0, MITF primary 2, GPR151 activ 0 and TEAD-YAP block 84*.
Screening CS(=O)(=O)c1cnc2ncnn2c1C1CCCN(C(=O)C2=Cc3ccccc3OC2)C1 (centres undefined) returned FBW7 activator 0, MITF primary 16, GPR151 activ 1 and TEAD-YAP block 8.
`O=C(N/N=C\c1cccc([N+](=O)[O-])c1)c1ccc(O)cc1` gave FBW7 activator 0, MITF primary -24, GPR151 activ -1 and TEAD-YAP block 2.
`CN(CCc1ccccn1)Cc1cc2c(cc1[N+](=O)[O-])OCO2` gave FBW7 activator 0, MITF primary 8, GPR151 activ 1 and TEAD-YAP block -9.
For CC(=O)N1CC(=O)c2ccccc21 the results were FBW7 activator 0, MITF primary 1, GPR151 activ 1 and TEAD-YAP block 4.
`CCCCC(=O)NC(c1cccs1)c1ccc2cccnc2c1O` (centres undefined) gave FBW7 activator -1, MITF primary 49, GPR151 activ -1 and TEAD-YAP block 88*.
CCOc1ccc(NC(=O)CN2C(=O)/C(=C3\SC(N4CCOCC4)=NC3=O)c3ccccc32)cc1 was read as FBW7 activator 8.4*, MITF primary 19, GPR151 activ -1 and TEAD-YAP block 0.
`CCOC(=O)c1c(N)sc(C)c1-c1cccc(Cl)c1` gave FBW7 activator 0, MITF primary 2, GPR151 activ 0 and TEAD-YAP block 2.
Cc1nn(-c2ccccc2)c(Cl)c1/C=N/Nc1ncnc(N)c1[N+](=O)[O-] was read as FBW7 activator 0, MITF primary 2, GPR151 activ 2 and TEAD-YAP block 32*.
c1cc(-c2ccc3cnc(Nc4ccc(-n5cnc(N6CCOCC6)n5)cc4)nc3c2)[nH]n1 was read as FBW7 activator 13*, MITF primary -6, GPR151 activ 0 and TEAD-YAP block 11.
For Cc1ccc(-n2nc3cc(C)c(NC(=O)c4ccc([N+](=O)[O-])cc4)cc3n2)cc1 the results were FBW7 activator 0, MITF primary 16, GPR151 activ -1 and TEAD-YAP block -5.
CC(CO)Nc1c2ccccc2nc2ccccc12 (centres undefined) was read as FBW7 activator 0, MITF primary -5, GPR151 activ -1 and TEAD-YAP block 38*.
Screening Cn1cc(-c2ccc3cnc(Nc4ccc(-n5cnc(N6CCOCC6)n5)cc4)nc3c2Cl)cn1 returned FBW7 activator 0, MITF primary 6, GPR151 activ 0 and TEAD-YAP block 56*.
For O=C(NCC1CCCO1)c1ccc2c(c1)C(=O)N(N1C(=O)c3ccccc3C1=O)C2=O (centres undefined) the results were FBW7 activator 0, MITF primary -2, GPR151 activ -1 and TEAD-YAP block -1.
For COCCNc1ccc2ncc(-c3cccc(NC(C)=O)c3)n2n1 the results were FBW7 activator 0, MITF primary 6, GPR151 activ 0 and TEAD-YAP block 56*.
Screening CCN1/C(=C/C(C)=O)Sc2ccc(OC)cc21 returned FBW7 activator 0, MITF primary 18, GPR151 activ -1 and TEAD-YAP block 32*!.
Screening N#Cc1c(N2CCOCC2)nc(N)c2c(N)nc3c(c12)CC(=O)N3c1ccccc1 returned FBW7 activator 0, MITF primary -2, GPR151 activ 0 and TEAD-YAP block 4.
For Cc1cc(C(=O)Nc2c(C)nn(Cc3c(Cl)cccc3Cl)c2C)no1 the results were FBW7 activator 0, MITF primary 0, GPR151 activ 0 and TEAD-YAP block 33*.
CCc1ccc2c(c1)[C@H]1OCC[C@H]1[C@@H](c1cccs1)N2 was read as FBW7 activator 0, MITF primary 17, GPR151 activ 1 and TEAD-YAP block 47*.
`COc1ccc(C2C(C#N)=C(N)Oc3c2sc2ccccc32)c2ccccc12` (centres undefined) gave FBW7 activator 0, MITF primary 12, GPR151 activ -1 and TEAD-YAP block 3.
Screening COc1cc(C2Nc3ccc4ncccc4c3C3=C2C(=O)CCC3)ccc1OC(C)=O (centres undefined) returned FBW7 activator 0, MITF primary -3, GPR151 activ 0 and TEAD-YAP block 52*.
CCCCNC(=O)NNC(=O)C1CCCCC1 was read as FBW7 activator 0, MITF primary 11, GPR151 activ 0 and TEAD-YAP block 1.
For Cc1ccc(-c2c(C)nn3c(N4CCCC(O)C4)c(C)c(C)nc23)cc1 (centres undefined) the results were FBW7 activator 0, MITF primary -9, GPR151 activ 1 and TEAD-YAP block -14.
Screening COC(=O)CSC1=C(C#N)C(c2cccc(F)c2)CC(=O)N1 (centres undefined) returned FBW7 activator 0, MITF primary 20, GPR151 activ 1 and TEAD-YAP block 46*.
Screening Cc1nc(-c2ccncc2)cc(N2CCC3(CC2)OCCO3)n1 returned FBW7 activator 0, MITF primary 6, GPR151 activ 0 and TEAD-YAP block -7.
For O=C(O)Cc1sc(NCc2ccco2)nc1-c1cccs1 the results were FBW7 activator 0, MITF primary 18, GPR151 activ 1 and TEAD-YAP block 0.
`Cc1ccc(C)c(OCCOCCNC(C)(C)C)c1` gave FBW7 activator 0, MITF primary 33, GPR151 activ 0 and TEAD-YAP block 2.
`Cc1nc2sc(C(=O)c3cccc([N+](=O)[O-])c3)c(N)c2c(-c2ccco2)c1C(=O)Nc1ccc(Cl)cc1` gave FBW7 activator 0, MITF primary 2, GPR151 activ -1 and TEAD-YAP block 0.
For COCCNC(=O)CSc1nc2ccsc2c(=O)n1NC(=O)c1ccccc1 the results were FBW7 activator 0, MITF primary 8, GPR151 activ 4 and TEAD-YAP block -19.
`Cc1nc2ccc(-c3cnn(-c4cccc(N5CCOCC5)c4)c3)cc2c(=O)n1C` gave FBW7 activator 0, MITF primary 7, GPR151 activ 0 and TEAD-YAP block 87*.
`COc1nc(NCCO)nc(Nc2ccccn2)n1` gave FBW7 activator 0, MITF primary 3, GPR151 activ 1 and TEAD-YAP block 11.
CC12CNCC(C)(CN(Cc3ccccc3)C1)C2=O was read as FBW7 activator 0, MITF primary 1, GPR151 activ -1 and TEAD-YAP block 6.
CCN1CCN(c2ncc3c(n2)CC(c2cc(OC)c(OC)c(OC)c2)CC3=O)CC1 (centres undefined) was read as FBW7 activator 0, MITF primary -7, GPR151 activ 0 and TEAD-YAP block 47*.
Screening CCC(C)(C)NC(=O)CN(C(=O)CCC(=O)Nc1nccs1)c1ccccc1C returned FBW7 activator 0, MITF primary -10, GPR151 activ 1 and TEAD-YAP block -10.
`CCOC(=O)CNS(=O)(=O)c1ccccc1C` gave FBW7 activator 0, MITF primary -7, GPR151 activ 1 and TEAD-YAP block 1.
